Compounds with a hit are over-represented: about 21% of the library has one in this group of screens.
SARS PLP yeast = SARS-CoV PLP inhibition in yeast | AID 485353 | Potency, µM (series often up to 32.9 µM), for the others: at the top dose activity, positive = growth rescue, most hits filed as activators | S. cerevisiae expressing SARS-CoV PLpro, growth rescue | 0.19% of 330,000 active; also: potency is read from the fitted curve at half-maximal effect; 0% is about no effect; nearly all actives have a fitted effect of over 55% in size
NS1 function inh = blocks influenza NS1 protein function; AID 2326; 0.4% of 270,000 active; Potency, µM (top dose mostly 46.1 µM), for the others: at the highest dose activity, positive = more growth; also: potency is read from the fitted curve at half-maximal effect; actives are rising curves; nearly all actives have a fitted effect of over 50% in size
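In this qHTS, NS1 from influenza A is expressed in budding yeast, where it slows growth. Cells are switched from glucose to 2% galactose medium (pH 6.0, -URA), treated with compound, and growth recovery is read at OD600.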
Pf growth 48h = P. falciparum growth inhibition at 48 hours (one generation) | P. falciparum luciferase growth in erythrocytes, 48 h | Potency, µM (top dose mostly 28.7 µM), inactives show at the top dose activity change, negative = inhibition, most hits filed as inhibitors | 5.9% of 310,000 active | AID 504832; active = well fitted inhibition curve with a large enough effect; inconclusive = small, poorly fitted or top-dose-only effect, or another doubt; inactive = no such curve, though single readings can be large or run the other way; also: potency is read from the fitted curve at half-maximal effect; % is scaled to controls: 0 for no effect and ±100 for the full control effect
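Firefly luciferase activity from engineered P. falciparum reports growth; inhibitors lower the luminescent signal. Cultures contained 2% hematocrit erythrocytes at 0.1% final parasitemia.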
Pf growth 96h = inhibits malaria parasite growth, 96 h. 6.9% of 320,000 active. Potency, µM (top dose mostly 28.7 µM), without a hit: at the highest dose activity change, negative = inhibition, most hits filed as inhibitors. P. falciparum luciferase reporter growth, 96 h. AID 504834; active = well fitted inhibition curve with a large enough effect; inconclusive = small, poorly fitted or top-dose-only effect, or another doubt; inactive = no such curve, though single readings can be large or run the other way; also: potency is read from the fitted curve at half-maximal effect; % is scaled to controls: 0 for no effect and ±100 for the full control effect
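Two-generation exposure (96 h) targets delayed-death phenotype. Reporter parasites carrying integrated firefly luciferase, in red cells at 2% hematocrit and 0.05% parasitemia final, kept at 37 C, 5% CO2; luminescence loss indicates inhibition.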
Shiga inhibitor = blocks Shiga toxin action in Vero cells. inhibition, % at 38.7 µM. AID 2315. 9.2% of 290,000 active. Vero cells, Shiga toxin protein synthesis inhibition reporter; in the data active = inhibition mostly above about 28%, no sharp cut-off; inactive = mostly below about 43%; also: 0% is about no effect
CHX counter = counter-screen hit for Shiga toxin inhibitors, cycloheximide. cell reporter, cycloheximide protein synthesis inhibition counterscreen. max response, %. 12% of 300,000 active; in the data active = max response mostly above about 13%, no sharp cut-off; inactive = mostly below about 14%; also: read at 38.3 µM for the half of the compounds with a filed dose; 0% is about no effect
* hit, by the source's call; u = inconclusive; x = not tested or not shown; [ ] = remark or other dose. Unless noted, calls follow the shape of the full dose curve.

SMILES | SARS PLP yeast | NS1 function inh | Pf growth 48h | Pf growth 96h | Shiga inhibitor | CHX counter
O/C(=C\c1nc2ccccc2nc1/C=C(\O)c1ccccc1)c1ccccc1 | -2% | x | 4% | -7% | 102* | 31*
CCCN(CC(=O)Nc1ccccc1OC)C(=O)C1=COCCO1 | -1% | x | 9% | 6% | x | x
Cc1ccc(CSc2cc(C)[nH]c(=O)n2)cc1 | -6% | 26% | 12% | -18% | 26* | 16
O=C(CSc1nc(=O)n(CCCN2CCOCC2)c2c1CCC2)Nc1ccc([N+](=O)[O-])cc1 | 1% | x | u | u | x | x
COc1ccc(NC(=O)CN(C)C(=O)c2ccc3c(c2)S(=O)(=O)N=C2CCCCCN23)cc1 | -3% | -7% | 17% | -13% | -13 | -2
CC(=O)c1ccc(N2CCN(c3ncccn3)CC2)c([N+](=O)[O-])c1 | -8% | -6% | 13% | 28% | 36 | 10
CCOc1cc(/C=C2\CCCc3c2nc2ccccc2c3C(=O)O)ccc1OC | 15% | 5% | -1% | 2% | 1 | -3
COc1ccc(C2CC(c3ccccc3)=NN2c2ccc(/C=N/NC(=O)c3ccncc3)cc2)cc1 (stereo not given) | -2% | 1% | u | u | 28* | 14*
CCc1ccc(C(C)NC(=O)c2ncn[nH]2)cc1 (stereo not given) | 1% | 7% | 12% | -13% | 2 | -3
COc1ccc(-c2cn[nH]c2-c2ccc(OCc3ccccc3F)cc2O)cc1OC | 0% | -3% | u | u | -4 | -2
N#Cc1cnn2c(-c3cccc([N+](=O)[O-])c3)ccnc12 | 1% | x | 16% | u | x | x
CCN(CC)CCN1CCn2c3c(c4cc(C)ccc42)CCCC31 (stereo not given) | -3% | 24% | 3.7µM* | 9.3µM* | 9 | 11
O=C(CCN=C1NS(=O)(=O)c2ccccc21)OCc1nnc(-c2ccc([N+](=O)[O-])cc2)o1 | 1% | x | x | x | x | x
O=C(Nc1ccccc1C(=O)Nc1ccccn1)c1ccccc1F | 1% | 4% | 0% | -10% | -5 | -3
Cc1cc(OCC(=O)NC2CCN(Cc3ccccc3)CC2)c2c(C)cc(=O)oc2c1 | 2% | -4% | u | u | 2 | 7
O=C(CC(c1ccccc1)c1ccccc1O)N1CCCCC1 (stereo not given) | 4% | 16% | -19% | u | 15 | 6
O=C(Cn1cnc2ccccc21)NC(c1ccccc1)c1ccccc1 | 3% | 4% | 4.1µM* | 3.7µM* | 30 | 6
Cc1cc(-c2csc(NC(=O)C3=COCCO3)n2)c(C)n1C | 2% | x | u | u | x | x
CCN(CC1CCCN(CCc2cccc(OC)c2)C1)C(=O)c1ccc(COC)o1 (stereo not given) | 2% | -9% | -19% | 3% | -21 | 0
Cn1c(=O)n(C)c2cc(NS(=O)(=O)c3ccc(Br)s3)ccc21 | 0% | 1% | 2% | 9.3µM* | -13 | 0
COc1ccc(C(=O)Nc2sc3c(c2C(=O)O)CC(C)(C)OC3)cc1 | 18% | 11% | 22% | 16% | 13 | -3
CCc1ccccc1NC(=O)Nc1ccc(F)cc1 | 0% | -8% | 0% | u | 31 | 14*
CCN(C(=O)CSc1nnc(Cn2nnc3ccccc32)o1)c1nc(C)cs1 | 0% | 7% | -2% | 9.3µM* | -4 | -4
COc1ccccc1CNC(=O)c1cn(C)c2ccc(S(=O)(=O)N3CCCC3)cc2c1=O | -5% | x | u | u | 5 | -6
CCOC(=O)c1ccc(S(=O)(=O)N2CCN(Cc3cc4c(cc3O)OCO4)CC2)cc1 | 2% | x | -17% | 6% | x | x
SMILES | SARS PLP yeast | NS1 function inh | Pf growth 48h | Pf growth 96h | Shiga inhibitor | CHX counter
CC(C)(C)CC(C)(C)c1cc(Cc2cc(C(C)(C)CC(C)(C)C)cc(-n3nc4ccccc4n3)c2O)c(O)c(-n2nc3ccccc3n2)c1 | x | x | -5% | 3% | x | x
Cc1cccn2c(=O)c3cc(C(=O)NCCN4CCOCC4)n(C)c3nc12 | -2% | -9% | 67% | u | 59* | 37*
CCN1C(=O)[C@H]2[C@@H](c3ccc(-c4ccc5c(c4)OCO5)c(OC)c3)N[C@@](Cc3ccccc3)(C(=O)OC)[C@H]2C1=O | -1% | x | 1.2µM* | u | x | x
O=C(Nc1ccccn1)c1ccc(NC(=O)c2ccco2)cc1 | -11% | -88% | 204% | u | 71* | 40*
O=C(O)c1cccc(Cn2c(Cl)c(/C=N/NC(=O)c3ccco3)sc2=O)c1 | u | 4% | -8% | -13% | 27* | 33*
COc1ccc(-n2nnnc2SCc2nc3ccccc3s2)cc1 | 4% | -65% | x | 197% | 99* | 68*
COc1ccc(NC(=O)N2CCCCC2)cc1 | -6% | 12% | 36% | -23% | 29 | 26*
O=C(Cn1cc2c(n1)CCCC2)Nc1ccccc1Cl | -1% | 3% | u | u | 16 | -2
COc1ccccc1-c1oc2ccccc2c1C#CC1(O)CCCCC1 | 1% | x | x | x | x | x
Cc1ccc(-c2nc(NC(=O)c3cc(C(C)(C)C)nn3C)sc2C)cc1Cl | 2% | -4% | 1.9µM* | 2.1µM* | -6 | -1
O=C(CSc1cccc[n+]1[O-])Nc1cccc(S(=O)(=O)NC2=NCCCCC2)c1 | 3% | x | 9% | 5% | -5 | -3
COC(=O)C(O)(c1ccc(NC(=O)c2ccccc2)cc1)C(F)(F)F (stereo not given) | -2% | 3% | 72% | 74% | 103* | 51*
Cc1[nH]n(-c2ccccc2)c(=O)c1/C=C1/C=c2ccccc2=N1 | -5% | x | -2% | 9% | 17 | 17*
CCN(C(=O)c1c(C)noc1C)c1c(N)n(Cc2ccccc2)c(=O)[nH]c1=O | -9% | x | 7% | 25% | x | x
COc1ccccc1CNC(=O)CCn1c(=O)[nH]c2ccsc2c1=O | -7% | 2% | 1µM* | u | -5 | 2
CCC(NC(=O)Nc1nnc(C(F)(F)F)s1)(C(F)(F)F)C(F)(F)F | -39% | -238% | 1.7µM* | -44% | -8 | 1
O=C(c1ccco1)N1CCN(c2ncnc3c2oc2ccccc23)CC1 | -12% | -12% | 57% | x | 63* | 41*
CSc1ccccc1OCc1cc(C(=O)NC(C)Cn2cncn2)no1 (stereo not given) | -3% | 1% | 0% | 10% | 18 | 13*
O=[N+]([O-])c1ccccc1S(=O)(=O)Nc1cccc(-c2ccc3nncn3n2)c1 | -2% | x | 9% | -24% | x | x
CCCn1nc(NC(=O)c2ccco2)c2cc3ccccc3nc21 | -2% | -6% | 8% | u | 19 | 3
COc1ccccc1CNC(=O)C1CC(c2ccccc2C(F)(F)F)=NO1 (stereo not given) | -2% | -3% | -16% | 18% | 3 | -2
COc1ccc(C(c2nnnn2Cc2ccccc2)N2CCN(C(=O)c3ccco3)CC2)cc1 (stereo not given) | -2% | -8% | u | x | -3 | 28*
c1ccc(OCCN2CCN(Cc3nc(-c4ccc5c(c4)OCO5)no3)CC2)cc1 | 0% | -3% | 36% | 15µM* | 3 | 7
COc1ccc(C(CC(=O)c2ccccc2)CC(=O)c2ccccc2)cc1 | -1% | -7% | u | u | 24 | 2
O=C(O)c1cc(S(=O)(=O)N2CCN(C(c3ccccc3)c3ccccc3)CC2)ccc1Cl | -1% | 7% | 12µM* | 9.3µM* | -1 | 2

Screening data: PubChem, National Center for Advancing Translational Sciences (NCATS)
